Assay results from PubChem BioAssay AID1220 (Sanford-Burnham Center for Chemical Genomics, 2008).
Among all 190,000 compounds or so, about 1,300 (0.68%) were called active. No stated cut-off is given here; in the data, active means inhibition above about 50%; inactive means the rest. This excerpt belongs to a sample that is enriched for actives.

target: Mannose-6-phosphate isomerase (Homo sapiens) (UniProt P34949); experiment: human PMI inhibitors, high substrate, primary screen, biochemical, fluorescence intensity, high mannose 6-phosphate (AID 1220); settings: recombinant PMI enzyme, coupled fluorescence intensity; at 20 µM; hits give high values
Sequence (P34949 whole entry, looked up): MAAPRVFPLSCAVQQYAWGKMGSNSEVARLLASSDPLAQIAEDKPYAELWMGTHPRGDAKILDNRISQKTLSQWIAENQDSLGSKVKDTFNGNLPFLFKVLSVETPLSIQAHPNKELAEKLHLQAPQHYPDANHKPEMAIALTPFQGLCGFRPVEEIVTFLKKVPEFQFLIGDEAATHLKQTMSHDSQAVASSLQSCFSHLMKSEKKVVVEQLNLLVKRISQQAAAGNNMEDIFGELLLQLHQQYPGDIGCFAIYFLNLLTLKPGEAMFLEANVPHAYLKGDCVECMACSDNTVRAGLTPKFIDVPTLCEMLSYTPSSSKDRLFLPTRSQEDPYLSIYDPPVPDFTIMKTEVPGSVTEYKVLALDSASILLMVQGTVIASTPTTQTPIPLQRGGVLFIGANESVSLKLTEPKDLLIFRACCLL

Row | Compound | inhibition
1 | NC(=O)C1(N2CCCCC2)CCN(Cc2ccc(F)cc2)CC1 | 1.7% (inactive)
2 | COc1ccc(CCNC(=O)CCCn2nc(C)c([N+](=O)[O-])c2C)cc1OC | 8.3% (inactive)
3 | Nc1ncc2c(n1)-c1ccccc1CC2 | 32.5% (inactive)
4 | O=C(Nc1ccc2c(c1)OCCO2)Nc1ccc2c(c1)OCO2 | 13% (inactive)
5 | CC(C)C(=O)NC(c1cccs1)c1cc([N+](=O)[O-])c2cccnc2c1O (stereo unspecified) | 46.5% (inactive)
6 | CN1CCN(c2ccc(NC(=O)c3sc4ccccc4c3Cl)cc2)CC1 | 10.7% (inactive)
7 | CCOC(=O)N1CCC(NS(=O)(=O)c2ccc3c(c2)oc(=O)n3C)CC1 | 12.9% (inactive)
8 | Cc1nnc(N/N=C/c2ccccc2O)n1N | 52.5% (active)
9 | CCCc1ccc(O)c(N=Cc2cc(Br)cc(OCC)c2O)c1 | 53.1% (active)
10 | O=C(Cn1nc(CNc2ccc(Cl)cc2)[n+]2c1CCCCC2)c1ccc(Br)cc1 | 9.2% (inactive)
11 | CC(=O)N1CCCN(Cc2cn(-c3ccc(C)cc3)nc2-c2cccc(C)c2)CC1 | 9.1% (inactive)
12 | COC(=O)c1ccccc1NC1=C/C(=N\S(=O)(=O)c2cccs2)c2ccccc2C1=O | -25.4% (inactive)
13 | COc1cc(CN2CCN(c3ccccc3F)CC2)cc(OC)c1O | 24.9% (inactive)
14 | OCCCNC(=S)Nc1ccc2nc(-c3ccccn3)c(-c3ccccn3)nc2c1 | 14.4% (inactive)
15 | CCCN1C(=O)/C(=C\C=C2\N(CC)c3ccccc3C2(C)C)SC1=S | 18.5% (inactive)
16 | COc1ccc(N/C(C)=C/C(=S)Nc2ccccc2)cc1 | 50.1% (active)
17 | Cc1cc2nc(-c3ccc(SCC(=O)Nc4nccs4)nc3)[nH]c2cc1C | -0.3% (inactive)
18 | CCCOC(=O)c1cc(NC(=O)/C=C/c2ccccc2)ccc1O | 14.7% (inactive)
19 | O=C(CNc1ccc(Br)cc1)NNC1=NCCC1 | -3.4% (inactive)
20 | CN(C)/C=C/C(=O)c1cnc(-c2ccc(Cl)cc2)s1 | 0.9% (inactive)
21 | Cc1oc2c(c1C(=O)O)C(=O)c1ccccc1C2=O | -9.6% (inactive)
22 | O=C(Oc1c(CN2CCOCC2)cc(Cl)c2cccnc12)c1cccs1 | 56.4% (active)
23 | CCOC(=O)N1CCC(N2C(=O)c3ccccc3C2Nc2cc(Cl)c(OC)cc2OC)CC1 (stereo unspecified) | 21.3% (inactive)
24 | Cc1cc(NC(=O)COc2cccc(C)c2C)no1 | 4.6% (inactive)
25 | Cc1noc(C(=O)Nc2ccccc2C(F)(F)F)c1Cl | 59.4% (active)
26 | CCNC(=O)/C(=C\C=C\c1ccccc1)NC(=O)c1ccc(Br)o1 | -11.4% (inactive)
